Test results: PubChem BioAssay AID1903 (Southern Research Specialized Biocontainment Screening …, 2009)
Screen size: about 310,000 compounds; about 1,200 (0.39%) were called active. The rule behind the calls is not given here. Only a sample is shown. Measured potencies and affinities stand elsewhere.

The compounds below were run against Large T antigen (Simian virus 40) (UniProt P03070) (assay: SV40 large T antigen inhibitors, biochemical (AID 1903)). Conditions: SV40 large T antigen ATPase/helicase inhibition assay; at 20 µM; stronger effect = higher value.
Chain of Large T antigen (Simian virus 40) (P03070 whole entry, looked up): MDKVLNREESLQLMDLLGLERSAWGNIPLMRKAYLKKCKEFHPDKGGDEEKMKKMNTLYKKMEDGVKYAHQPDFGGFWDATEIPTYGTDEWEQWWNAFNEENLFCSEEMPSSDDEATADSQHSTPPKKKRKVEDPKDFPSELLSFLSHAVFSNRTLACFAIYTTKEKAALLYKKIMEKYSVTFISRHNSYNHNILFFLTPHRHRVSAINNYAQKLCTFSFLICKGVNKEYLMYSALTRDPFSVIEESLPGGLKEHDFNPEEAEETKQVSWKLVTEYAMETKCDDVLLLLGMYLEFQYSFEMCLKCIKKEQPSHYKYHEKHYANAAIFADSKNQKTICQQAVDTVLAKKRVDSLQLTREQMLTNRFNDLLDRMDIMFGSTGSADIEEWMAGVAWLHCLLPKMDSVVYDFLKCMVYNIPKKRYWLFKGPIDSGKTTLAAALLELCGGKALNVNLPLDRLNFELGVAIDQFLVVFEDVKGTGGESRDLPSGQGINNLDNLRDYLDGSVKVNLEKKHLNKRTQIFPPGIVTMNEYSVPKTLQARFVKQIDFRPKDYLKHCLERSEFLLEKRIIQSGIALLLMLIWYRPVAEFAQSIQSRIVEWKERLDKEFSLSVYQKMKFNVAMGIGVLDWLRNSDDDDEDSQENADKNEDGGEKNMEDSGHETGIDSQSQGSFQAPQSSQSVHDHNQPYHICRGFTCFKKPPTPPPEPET

inhibition, inactive:
COc1ccc(-c2noc(N3CCC(C(=O)NCCCN4CCCCC4)CC3)n2)cc1 11.4%, C/C(=N\NC(=O)c1c(Cl)c(C)nn1C)c1cccc(NC(=O)c2cccc(F)c2)c1 27.2%, O=C(Cc1ccccc1)NCC(=O)N/N=C/c1cccnc1 12.9%, O=C1Nc2ccc(S(=O)(=O)N3CCOCC3)c3cccc1c23 3.61%, CCOC(=O)C1=C(C)NC(=O)C(C(N)=O)C12CCCCC2 (stereo unspecified) 4.24%, CN(CCc1ccccn1)C(=O)CCC1CCCN(C(=O)CN2CCCCCC2)C1 (stereo unspecified) 16.4%, Cc1cccc(Nc2nc3c(S(=O)(=O)c4ccccc4)nnn3c3ccccc23)c1 8.95%, CCCN1C(=O)/C(=N\OCC(=O)NC23CC4CC(CC(C4)C2)C3)c2ccccc21 19.7%, COc1ccc(C2CC(=O)c3cnc(N4CCc5ccccc54)nc3C2)cc1OC (stereo unspecified) 6.12%, CCOC(=O)C(CC)n1nc(C)n2c(cc3sccc32)c1=O (stereo unspecified) 9.17%, Cc1cc(N)ccc1N1CCCC1 11.3%, Cc1cc(N)ccc1-n1c(C)ccc1C 15.8%, Cc1ccc(CNC(C)(C)CO)cc1 1.14%, Cc1nc(-c2ccccc2O)n(S(=O)(=O)N(C)C)n1 12.3%, CCN(CC(=O)Nc1ccc(NC(C)=O)cc1)C(=O)c1ccc(NC2CC2)c([N+](=O)[O-])c1 9.29%, CCN(C(=O)c1ccc(Cl)c([N+](=O)[O-])c1)c1ccccc1 4.72%, COCCNC(=O)C(=O)c1cc(C)n(-c2ccc([N+](=O)[O-])cc2)c1C 3.94%, CCN1C(=O)c2ccccc2Sc2ccc(C(=O)NCCCN3CCCCC3)cc21 10.1%, CCc1nnc(NC(=O)COc2ccc(N(C)S(=O)(=O)c3ccc(C)cc3)cc2)s1 4.23%, C=CCOc1ccc(CNc2ccc3[nH]c(=O)[nH]c3c2)cc1OC 13.7%, C=CCOc1cccc(CNCc2ccncc2)c1 8.06%, C=CCOc1cccc(CNc2cccc(C(=O)O)c2)c1 15.2%, C=CCOc1ccc(CNc2ccc(NC(=O)CCC)cc2)cc1OCC 18.3%, Oc1ccc(NCc2cccc(OCc3ccc(F)cc3)c2)cc1 29.3%, Fc1ccc(CNc2ccc(CNc3ncn[nH]3)cc2)cc1 19.6%, CNC(=O)COc1coc(CN2CCN(c3ccc(OC)cc3)CC2)cc1=O 21.7%, COc1ccc(-n2ccnc2SCC(=O)Nc2ccccc2)cc1 15%, CC(=O)c1ccc(N2CCN(C(=O)Cc3cccs3)CC2)cc1 1.64%, Cc1ccc2cccnc2c1N 5.53%, Cc1ccc2nc(C)c(C)nc2c1N 17.3%, Cc1cccc(-c2nnc(NC(=O)c3ccco3)s2)c1 8.94%, CN(c1ccc(F)cc1)S(=O)(=O)c1ccc2[nH]cc(C(=O)O)c(=O)c2c1 5.14%, COc1cccc(C(=O)Nc2c3c(nn2-c2ccc([N+](=O)[O-])cc2)CS(=O)(=O)C3)c1 3.72%, CCN(CC)C(=O)CSc1nc2ccc(NC(=O)CSc3nnc(N)s3)cc2s1 5.67%, CCN(CC)S(=O)(=O)c1cccc(NC(=O)CSc2nnc(N)s2)c1 2.59%, Cc1cccc(OCC(=O)NNC(=O)CCc2ccccc2)c1 15.5%, Nc1ccc(S(=O)(=O)NNC(=O)C(=O)NNc2ccccn2)cc1 11.5%, Cn1c(=O)c2c(nc(N3CCOCC3)n2CCSc2ncccn2)n(C)c1=O 12.4%, COc1cc(S(=O)(=O)Nc2ccc(C)cc2)ccc1N=Cc1c(C)[nH]n(-c2ccc(C)cc2)c1=O 2.78%, COc1cc(SC#N)ccc1N=Cc1c(C)[nH]n(-c2ccc(Cl)cc2)c1=O 17.5%, COc1ccc(N=Cc2c(O)n(-c3cccc(C)n3)c(=O)c3ccccc23)c(OC)c1 13.7%, COc1ccccc1N=Cc1c(C)[nH]n(-c2ccc(C)cc2C)c1=O 27.4%, COc1cccc(N=Cc2c(O)n(-c3cccc(C)n3)c(=O)c3ccccc23)c1 18%, COc1cc(SC#N)ccc1N=Cc1c(C)[nH]n(-c2ccc(C)c(C)c2)c1=O 35.9%, CCON1C(=O)CN(C(=O)OC)C1c1ccc(Cl)cc1Cl (stereo unspecified) 19.9%, Cc1ccccc1NC(=O)Cn1nnc2sc3c(c2c1=O)CC(C)(C)OC3 7.47%, O=C(Nc1ccc(S(=O)(=O)N2CCCCC2)cc1)C1CC(=O)N(Cc2ccccc2)C1 (stereo unspecified) 16.5%, CSC1=NCCCN1C(=O)c1c(-c2ccccc2Cl)noc1C 10.2%, O=C(O)C1CCCC[C@H]1C(=O)Nc1ncc([N+](=O)[O-])s1 (stereo partly specified) 3.81%, COc1ccc(CCNC(=S)Nc2ccc(C(C)C)cc2)cc1 13.7%, CC(/C=C1\SC(=S)N(CC(=O)O)C1=O)=C\c1ccccc1 19.5%, CC(=C\c1ccccc1)/C=C1/SC(=S)N(CCC(=O)O)C1=O 0.31%, Cc1ccc(-c2n[nH]c(=S)n2C)cc1 14.5%, Cc1ccc(S(=O)(=O)c2c(C)nn(-c3ccccc3)c2OC(=O)c2ccc(Br)o2)cc1 6.66%, O=C(Nc1nc2ccccc2n1Cc1ccccc1)c1ccco1 -0.22%, CCC/C(=N\NC(=O)CCC(=O)NCc1ccccc1)c1ccccc1 8.82%, CCCCC/C(=N\NC(=O)CCC(=O)NCc1ccccc1)c1ccccc1 -0.61%, Cc1ccc(-c2nc(CSCC(=O)NCCCN3CCOCC3)c(C)o2)cc1 26.4%, CN(C)c1ccc(C2OC(=O)C3(CCCC3)C(=O)C2(C)C)cc1 (stereo unspecified) 1.45%, COc1cc(C(=O)OCCN2CCOCC2)ccc1O 25.1%, COc1cc(C(=O)OCCCN2CCOCC2)ccc1O 30.9%, COCCOc1ccc(C(F)(F)F)cc1NC(=O)c1ccc(C(F)(F)F)cc1 2.65%, C=C(c1ccc(O)cc1)c1ccc(O)cc1 12.5%, Oc1ccc(Oc2ccc(Oc3ccc(O)cc3)cc2)cc1 11.2%, COc1ccc2[nH]c(C(=O)NCCc3ccccc3)cc2c1 6.64%, O=C(CCCOc1ccccc1)N1CCN(c2ccc(F)cc2)CC1 0.74%, Cc1ccc(OCCC(=O)OCC(=O)N2CCN(S(=O)(=O)c3ccc(C)cc3)CC2)cc1 10.3%, CCOC(=O)N1CCN(c2ccc(Cl)cc2)CC1 24.6%, O=C(CCSc1ccccc1)N1CCN(c2ccccc2)CC1 8.73%, CCOC(=O)N1CCN(c2ccc([N+](=O)[O-])cc2)CC1 5.56%, Cc1ccc(OCCC(=O)OCC(=O)N2CCN(S(=O)(=O)c3ccc(Cl)cc3)CC2)cc1 30.2%, O=C(CCSc1ccc(Cl)cc1)N1CCOCC1 23.4%, O=C(CCCOc1ccccc1)N1CCN(c2ccccc2)CC1 -0.15%, COc1ccc(OC)c(CCNC(=O)c2ccc3c(c2)N(Cc2ccccc2)CCS3)c1 -0.13%, O=C(CNC(=O)c1cccc(F)c1)OCC(=O)N1CCCc2ccccc21 7.9%, Cc1ccc(NS(=O)(=O)c2ccc(CCC(=O)NCCCOC(C)C)cc2)cc1 5.53%, COc1ccc(S(=O)(=O)c2nnn(-c3cccc(OC)c3)c2N)cc1 22.2%, O=[N+]([O-])c1ccc(-n2cccc2/C=N/Nc2nc(N3CCCCC3)nc(N3CCCCC3)n2)cc1 9.66%, O=C(CNC(=O)c1ccccc1F)OCC(=O)N1CCCCC1 7.93%, Cc1cc(C)c(S(=O)(=O)c2ccccc2C)c(N(C)C)n1 21.5%, COc1cc(/C=C2\SC(=S)N(CCC(=O)Nc3ccc(O)cc3)C2=O)cc(OC)c1OC 5.27%, O=C(Nc1ccc2c(c1)OCO2)c1ccc(NC2CC2)c([N+](=O)[O-])c1 12.5%, CCn1c(-c2nn(-c3ccccc3)ccc2=O)n[nH]c1=S 9.69%, COc1ccc(NS(=O)(=O)c2cccc(C(=O)NCC(c3ccccc3OC)N3CCCC3)c2)cc1 (stereo unspecified) 5.32%, Cc1ccc(OCCCC(=O)N2CCOCC2)cc1 0.37%, COc1cc(OC)cc(C(=O)NCC(=O)N2CCCCC2)c1 4.74%, O=C(C1CC1)N1CCN(c2ccc([N+](=O)[O-])cc2)CC1 12.1%, COc1ccc(OCC(=O)N2CCN(c3cccc(C(F)(F)F)c3)CC2)cc1 17%, O=C(COc1cccc(C(F)(F)F)c1)N1CCN(c2ccccc2O)CC1 22.7%, COc1ccc(N2CCN(C(=O)COC(=O)CCOc3ccc(C)cc3)CC2)cc1 10.6%, COc1ccc(C(=O)NCC(=O)N2CCN(c3ccc(Cl)cc3)CC2)cc1 10.9%, O=C(C1CC1)N1CCN(c2ccc(F)cc2)CC1 2.25%, c1ccc(Nc2nc(-c3ccccc3)ns2)cc1 -2.89%, CSc1nnc2c(n1)OC(c1cccn1C)N(C(C)=O)c1ccccc1-2 (stereo unspecified) 15.3%, Cn1cnc(S(=O)(=O)NCc2ccccc2)c1 6.21%, Cc1ccc(C(=O)Nc2ccc(S(=O)(=O)N3CCOCC3)cc2)cc1C 0.36%
